Source: PubChem BioAssay AID1788 (Vanderbilt High Throughput Screening Facility, 2009)
A number with no mark means an inactive call. The rule behind the calls is not given here.

System: Rolipram (rat)
Assay: PubChem AID 1788
Conditions: MDS Pharma lead profiling panel, radioligand binding, at 10 µM, hits give high values

CCOC(=O)N1CCC(NCCNC(=O)c2ccccc2C)CC1 was tested, and the inhibition was -2%.
